Data published in ChEMBL document CHEMBL3988442, “University of Dundee, Small-Polar-MMV Screening Library” (2021).
For some of these results: Results with a measured potency or affinity are listed apart.

What was measured:
Parameters in all cases: scale not given: direction of the effect not stated beside the values
[1] = target: Protein translocase subunit SecA (Escherichia coli (strain K12)) (UniProt P10408); experiment: Assay to Identify E. coli SecA ATPase Inhibitors; format: functional; conditions: 30 µM
[2] = target: T1, Ubiquitin-activating enzyme e1, putative (Leishmania donovani (strain BPK282A1)) (UniProt E9BSI1); experiment: Leishmania donovani Ubiquitin Activating Enzyme (LdE1); format: functional; conditions: 30 µM
T1 sequence (whole entry): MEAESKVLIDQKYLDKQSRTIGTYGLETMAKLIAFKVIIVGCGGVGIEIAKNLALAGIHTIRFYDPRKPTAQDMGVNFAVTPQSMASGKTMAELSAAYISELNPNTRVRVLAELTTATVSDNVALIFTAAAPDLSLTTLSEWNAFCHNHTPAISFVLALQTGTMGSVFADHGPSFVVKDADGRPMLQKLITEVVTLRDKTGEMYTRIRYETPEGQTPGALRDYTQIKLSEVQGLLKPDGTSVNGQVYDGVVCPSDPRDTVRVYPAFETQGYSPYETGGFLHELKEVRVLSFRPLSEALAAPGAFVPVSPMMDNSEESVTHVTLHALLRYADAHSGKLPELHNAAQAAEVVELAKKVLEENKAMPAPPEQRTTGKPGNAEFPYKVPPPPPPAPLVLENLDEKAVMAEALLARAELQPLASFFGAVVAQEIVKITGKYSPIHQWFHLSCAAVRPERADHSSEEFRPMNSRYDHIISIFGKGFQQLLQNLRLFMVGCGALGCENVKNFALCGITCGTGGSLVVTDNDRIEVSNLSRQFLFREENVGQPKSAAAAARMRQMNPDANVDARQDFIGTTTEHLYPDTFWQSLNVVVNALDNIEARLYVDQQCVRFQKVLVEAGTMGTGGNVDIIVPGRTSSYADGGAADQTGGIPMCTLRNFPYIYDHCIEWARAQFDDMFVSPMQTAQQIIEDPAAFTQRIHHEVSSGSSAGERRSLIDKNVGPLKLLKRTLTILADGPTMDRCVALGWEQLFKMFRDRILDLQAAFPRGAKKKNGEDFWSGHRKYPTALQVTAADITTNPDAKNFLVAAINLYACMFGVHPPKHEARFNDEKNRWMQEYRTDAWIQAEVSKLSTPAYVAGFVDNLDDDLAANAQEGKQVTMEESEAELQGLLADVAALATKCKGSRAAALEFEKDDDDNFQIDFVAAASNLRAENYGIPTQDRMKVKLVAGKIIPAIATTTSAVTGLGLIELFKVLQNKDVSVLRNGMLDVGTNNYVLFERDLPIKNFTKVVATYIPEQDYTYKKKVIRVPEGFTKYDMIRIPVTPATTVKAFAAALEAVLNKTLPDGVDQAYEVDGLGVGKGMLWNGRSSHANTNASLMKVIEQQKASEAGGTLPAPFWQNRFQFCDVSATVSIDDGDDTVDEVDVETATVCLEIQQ

[3] = target: T2, Aspartate--tRNA(Asp/Asn) ligase (Mycobacterium tuberculosis (strain ATCC 25618 / H37Rv)) (UniProt P9WFW3); experiment: Assay for Asp RNA synthetase-1 from Mycobacterium tuberculosis; format: functional; conditions: 30 µM; also: in the data most compounds retested in dose-response had high values
T2 sequence (whole entry): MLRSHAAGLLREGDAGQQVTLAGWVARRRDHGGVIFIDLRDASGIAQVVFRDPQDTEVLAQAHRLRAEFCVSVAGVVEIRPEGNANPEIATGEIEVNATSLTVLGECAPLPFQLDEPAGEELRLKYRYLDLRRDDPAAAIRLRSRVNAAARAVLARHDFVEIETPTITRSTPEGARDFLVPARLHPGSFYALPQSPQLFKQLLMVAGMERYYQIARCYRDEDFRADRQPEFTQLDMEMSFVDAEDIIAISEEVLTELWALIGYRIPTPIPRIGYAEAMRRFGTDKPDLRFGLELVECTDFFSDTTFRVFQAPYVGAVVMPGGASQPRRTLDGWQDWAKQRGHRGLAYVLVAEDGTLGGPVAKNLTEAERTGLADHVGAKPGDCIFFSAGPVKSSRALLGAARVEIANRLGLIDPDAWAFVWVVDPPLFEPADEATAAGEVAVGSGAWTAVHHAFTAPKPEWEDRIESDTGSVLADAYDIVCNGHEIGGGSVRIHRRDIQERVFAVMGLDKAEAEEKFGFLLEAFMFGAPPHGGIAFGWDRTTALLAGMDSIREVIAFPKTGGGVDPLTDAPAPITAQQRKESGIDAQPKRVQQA

[4] = target: AMP-activated protein kinase, AMPK (Homo sapiens) (UniProt P54646+O43741+P54619+Q9UGJ0+Q9Y478+Q13131+Q9UGI9); experiment: AMP-dependent Kinase enzyme assay. An in vitro enzyme assay that detects ADP turnover that is directly proportional to AMPK activity. This uses naive AMPK that is activated during the assay with MK-8722; format: functional; conditions: 30 µM
[5] = target: Sialic acid-binding Ig-like lectin 9 (Homo sapiens) (UniProt Q9Y336); experiment: Hs-Siglec9 ALPHAscreen SOP 20170721; conditions: 10 µM
Trypanosoma cruzi = experiment: Trypanosoma cruzi phosphomannomutase and mannose-1-phosphate guanylyltransferase assay; format: functional; conditions: 10 µM
[6] = target: T3, Arginase-2, mitochondrial (Homo sapiens) (UniProt P78540); experiment: in vitro enzyme assay to detect the production of urea directly proportional to the activity of Arginase II; format: functional; conditions: 33.3 µM; also: in the data most compounds retested in dose-response had high values
T3 sequence (whole entry): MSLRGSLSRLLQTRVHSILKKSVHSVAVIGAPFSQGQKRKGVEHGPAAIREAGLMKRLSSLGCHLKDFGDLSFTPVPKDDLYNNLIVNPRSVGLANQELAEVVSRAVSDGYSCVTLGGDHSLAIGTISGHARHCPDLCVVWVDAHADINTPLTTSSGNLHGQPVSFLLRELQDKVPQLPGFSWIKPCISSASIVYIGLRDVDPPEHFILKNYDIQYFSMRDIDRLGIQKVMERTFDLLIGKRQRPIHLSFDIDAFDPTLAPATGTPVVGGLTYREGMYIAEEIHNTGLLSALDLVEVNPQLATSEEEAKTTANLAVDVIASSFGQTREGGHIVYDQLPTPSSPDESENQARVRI

[7] = target: T4, Proteasome subunit beta (Trypanosoma cruzi) (UniProt O96673); experiment: Trypanosoma cruzi proteasome chymotrypsin-like activity (TcProtChymo) assay.; also: in the data most compounds retested in dose-response had high values; format: functional; conditions: 9.37 µM
T4 sequence (whole entry): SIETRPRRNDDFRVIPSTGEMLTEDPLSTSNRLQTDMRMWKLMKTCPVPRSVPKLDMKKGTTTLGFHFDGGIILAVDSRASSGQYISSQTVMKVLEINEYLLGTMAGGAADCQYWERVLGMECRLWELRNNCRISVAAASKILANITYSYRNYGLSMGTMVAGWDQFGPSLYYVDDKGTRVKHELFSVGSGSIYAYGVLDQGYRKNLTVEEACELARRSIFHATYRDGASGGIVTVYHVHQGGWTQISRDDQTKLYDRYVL

Homo sapiens = organism: Homo sapiens; experiment: To identify inhibition of the IFN signalling (Jak-Stat) pathway via expression of an eGFP reporter gene under the control of an IFN-stimulated response element (ISRE) containing MxA promoter.; format: functional; conditions: 30 µM
[8] = target: Shiga toxin 2 (Escherichia coli O157:H7) (UniProt P09385+P09386); experiment: E. coli 0.157:H7 Shiga Toxin SOP - stx2 screening assay; format: functional; conditions: 30 µM
[9] = target: T5, Tyrosyl-tRNA synthetase, putative (Trypanosoma cruzi (strain CL Brener)) (UniProt Q4DSP6); experiment: Trypanosoma cruzi tyrosyl tRNA synthetase (TcYRS) _High Tyrosine SOP; format: functional; conditions: 30 µM; also: in the data most compounds retested in dose-response had high values
T5 sequence (whole entry): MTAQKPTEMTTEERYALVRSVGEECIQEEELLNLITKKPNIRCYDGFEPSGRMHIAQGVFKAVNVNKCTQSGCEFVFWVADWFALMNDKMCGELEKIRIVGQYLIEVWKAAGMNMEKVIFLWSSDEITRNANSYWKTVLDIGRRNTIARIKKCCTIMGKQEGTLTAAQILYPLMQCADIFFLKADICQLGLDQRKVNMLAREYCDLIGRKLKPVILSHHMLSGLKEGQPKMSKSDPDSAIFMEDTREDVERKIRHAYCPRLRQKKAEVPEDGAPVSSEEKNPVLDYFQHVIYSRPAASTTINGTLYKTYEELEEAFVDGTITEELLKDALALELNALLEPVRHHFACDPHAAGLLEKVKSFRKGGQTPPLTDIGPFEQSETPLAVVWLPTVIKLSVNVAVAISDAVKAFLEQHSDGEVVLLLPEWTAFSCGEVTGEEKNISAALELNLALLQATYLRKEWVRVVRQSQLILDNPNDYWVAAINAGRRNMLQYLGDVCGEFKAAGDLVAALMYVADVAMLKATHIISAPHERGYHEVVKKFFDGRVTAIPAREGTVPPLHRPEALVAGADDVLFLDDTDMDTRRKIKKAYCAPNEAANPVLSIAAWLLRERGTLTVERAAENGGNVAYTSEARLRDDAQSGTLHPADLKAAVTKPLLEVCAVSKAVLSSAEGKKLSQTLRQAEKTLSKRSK

[10] = target: T5, Tyrosyl-tRNA synthetase, putative (Trypanosoma cruzi (strain CL Brener)); experiment: Trypanosoma cruzi tyrosyl tRNA synthetase (TcYRS) SOP; format: functional; conditions: 30 µM
[11] = target: Chromo domain-containing protein 1 (Saccharomyces cerevisiae (strain ATCC 204508 / S288c) (Baker's yeast)) (UniProt P32657); experiment: ScCHD-1 Enzyme Inhibition Assay; format: functional; conditions: 30 µM; also: in the data most compounds retested in dose-response had high values
Chain of Chromo domain-containing protein 1 (Saccharomyces cerevisiae (strain ATCC 204508 / S288c) (Baker's yeast)) (P32657 whole entry, the tested form may be a part): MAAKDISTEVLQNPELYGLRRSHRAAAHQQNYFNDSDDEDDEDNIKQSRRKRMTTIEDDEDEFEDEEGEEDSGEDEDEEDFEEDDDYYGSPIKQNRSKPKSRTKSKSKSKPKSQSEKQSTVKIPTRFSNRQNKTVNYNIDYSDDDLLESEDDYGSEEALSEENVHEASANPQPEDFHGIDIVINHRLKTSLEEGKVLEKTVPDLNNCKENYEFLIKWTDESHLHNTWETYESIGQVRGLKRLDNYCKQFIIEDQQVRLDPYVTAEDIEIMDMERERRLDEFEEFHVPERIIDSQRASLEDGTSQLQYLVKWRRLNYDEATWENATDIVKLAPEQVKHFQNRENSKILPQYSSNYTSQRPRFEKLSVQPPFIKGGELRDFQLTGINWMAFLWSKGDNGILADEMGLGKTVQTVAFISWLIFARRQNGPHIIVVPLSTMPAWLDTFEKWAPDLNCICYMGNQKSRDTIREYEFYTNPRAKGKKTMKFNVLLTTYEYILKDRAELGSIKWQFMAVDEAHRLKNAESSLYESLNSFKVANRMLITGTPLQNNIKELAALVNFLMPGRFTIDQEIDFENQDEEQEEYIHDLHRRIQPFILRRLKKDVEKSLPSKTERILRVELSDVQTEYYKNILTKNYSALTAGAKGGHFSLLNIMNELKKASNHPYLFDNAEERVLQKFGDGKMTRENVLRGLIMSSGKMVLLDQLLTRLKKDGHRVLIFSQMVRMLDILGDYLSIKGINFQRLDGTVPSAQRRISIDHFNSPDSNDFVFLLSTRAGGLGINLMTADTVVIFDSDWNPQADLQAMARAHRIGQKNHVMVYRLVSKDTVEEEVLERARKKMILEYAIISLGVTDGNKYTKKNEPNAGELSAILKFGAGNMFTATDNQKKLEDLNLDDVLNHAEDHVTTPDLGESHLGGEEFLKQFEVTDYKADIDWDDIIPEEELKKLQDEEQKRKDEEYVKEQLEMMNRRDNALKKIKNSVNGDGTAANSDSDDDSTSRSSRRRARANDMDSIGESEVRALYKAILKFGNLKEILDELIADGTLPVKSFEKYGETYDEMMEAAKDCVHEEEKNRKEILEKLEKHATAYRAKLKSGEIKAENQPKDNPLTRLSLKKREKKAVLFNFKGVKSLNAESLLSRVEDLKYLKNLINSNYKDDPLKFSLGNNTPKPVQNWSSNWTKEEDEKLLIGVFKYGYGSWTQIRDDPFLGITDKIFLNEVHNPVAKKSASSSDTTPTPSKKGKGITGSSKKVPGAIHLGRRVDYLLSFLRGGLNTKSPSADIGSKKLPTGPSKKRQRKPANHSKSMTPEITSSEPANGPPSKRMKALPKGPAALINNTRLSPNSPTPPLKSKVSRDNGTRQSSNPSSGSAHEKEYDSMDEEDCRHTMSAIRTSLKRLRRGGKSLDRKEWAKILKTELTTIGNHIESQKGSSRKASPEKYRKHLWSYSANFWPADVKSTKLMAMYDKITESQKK

Chain of Protein translocase subunit SecA (Escherichia coli (strain K12)) (P10408 whole entry): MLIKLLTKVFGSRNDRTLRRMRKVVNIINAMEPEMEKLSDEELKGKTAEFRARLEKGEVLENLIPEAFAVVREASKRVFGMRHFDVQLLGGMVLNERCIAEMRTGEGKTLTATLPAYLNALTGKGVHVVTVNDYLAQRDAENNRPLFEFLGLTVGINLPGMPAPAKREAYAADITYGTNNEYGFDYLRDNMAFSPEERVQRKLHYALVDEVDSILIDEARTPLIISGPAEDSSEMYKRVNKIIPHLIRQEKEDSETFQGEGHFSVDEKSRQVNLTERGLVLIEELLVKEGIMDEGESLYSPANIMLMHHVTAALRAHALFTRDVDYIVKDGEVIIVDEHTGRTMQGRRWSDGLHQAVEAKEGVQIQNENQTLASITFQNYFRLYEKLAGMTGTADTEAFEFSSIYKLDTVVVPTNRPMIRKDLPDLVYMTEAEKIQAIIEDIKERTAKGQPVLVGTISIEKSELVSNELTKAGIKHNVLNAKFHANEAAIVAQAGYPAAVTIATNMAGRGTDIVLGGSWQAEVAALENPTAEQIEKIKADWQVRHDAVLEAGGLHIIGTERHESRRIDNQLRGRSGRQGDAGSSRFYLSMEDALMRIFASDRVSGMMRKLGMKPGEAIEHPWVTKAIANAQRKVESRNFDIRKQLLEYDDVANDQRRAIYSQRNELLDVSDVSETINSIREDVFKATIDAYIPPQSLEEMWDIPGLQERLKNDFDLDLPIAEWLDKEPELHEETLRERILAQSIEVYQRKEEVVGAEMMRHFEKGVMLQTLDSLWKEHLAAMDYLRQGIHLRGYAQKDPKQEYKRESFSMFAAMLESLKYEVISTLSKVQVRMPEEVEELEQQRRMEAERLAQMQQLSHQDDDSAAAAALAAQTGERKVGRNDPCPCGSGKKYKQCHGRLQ
Chain of Sialic acid-binding Ig-like lectin 9 (Homo sapiens) (Q9Y336 whole entry): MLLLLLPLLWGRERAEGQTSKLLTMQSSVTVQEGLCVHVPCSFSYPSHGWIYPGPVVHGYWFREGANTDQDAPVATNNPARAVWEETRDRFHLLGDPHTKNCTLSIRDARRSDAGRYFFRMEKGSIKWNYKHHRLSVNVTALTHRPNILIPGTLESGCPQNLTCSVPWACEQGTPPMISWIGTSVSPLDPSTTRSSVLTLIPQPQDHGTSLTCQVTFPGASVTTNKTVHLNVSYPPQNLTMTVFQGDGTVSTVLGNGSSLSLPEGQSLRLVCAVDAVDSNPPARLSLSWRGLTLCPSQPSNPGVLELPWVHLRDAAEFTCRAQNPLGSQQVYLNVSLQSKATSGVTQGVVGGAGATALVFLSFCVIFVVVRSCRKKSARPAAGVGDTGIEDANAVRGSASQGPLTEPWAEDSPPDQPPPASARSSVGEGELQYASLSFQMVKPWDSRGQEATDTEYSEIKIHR

Compound	Percent Effect [1] [%]	Percent Effect [2] [%]	Percent Effect [3] [%]	Percent Effect [4] [%]	Percent Effect [5] [%]	Percent Effect (Trypanosoma cruzi) [%]	Percent Effect [6] [%]	Percent Effect [7] [%]	Percent Effect (Homo sapiens) [%]	Percent Effect [8] [%]	Percent Effect [9] [%]	Percent Effect [10] [%]	Percent Effect [11] [%]
Cn1c(=O)n(C)c2cc(C3SCC(=O)Nc4ccsc43)ccc21 (stereo not given)	-5.92	6.67	-5.4	-13.6	-2.48	7.27	-11.8	12.9	37.1	-33.2	4.23	12.8	-7.83
O=C(c1cc(-n2cnnn2)ccc1Cl)N1CCC2(CC1)OCCO2	-3.84	5.26	0.24	3.99	7.5	-3.21	-3.55	8.53	7.36	-4.29	3.19	5.2	-4.14
c1ccc(CO[C@@H]2CO[C@@]3(CCN(Cc4ccccn4)C3)C2)nc1	-5.26	6.67	0.581	5.55	4.84	-1.18	4.75	6.84	-42	-15.8	5.29	5.13	-3.05
CCN1C[C@H]2[C@@H](C1)N(S(=O)(=O)c1cccnc1)CC[C@H]2OC	-0.0411	5.33	1.49	5.24	-6.52	-5.91	-2.56	4.49	14.5	-25	-3.19	-3.85	-1.11
CC(Cc1c(F)cccc1F)NC(=O)Nc1cnn(CC(N)=O)c1 (stereo not given)	-4.08	21.5	-0.509	-1.23	-0.0747	0.513	-1.07	19.7	15	-36.4	3.12	17.7	-23.1
COc1ncccc1CN1C[C@@H]2COC[C@]2(COCC2CC2)C1	-2.06	1.33	0.116	0.466	5.34	-9.23	24.5	14.4	2.6	-25.1	6.35	2.56	-9.86
Cc1noc(C)c1CN1CC[C@@H]2O[C@@H](COCC(C)C)CC[C@@H]21	-2.23	0	-1.08	1.3	5.58	-1.16	-49.3	2.22	8.8	2.31	2.08	2.5	1.48
O=C(c1ccnnc1)N1C[C@@H]2OCCN(CCN3CCCC3)[C@@H]2C1	3.18	0	0.474	-5.06	4.92	-2.64	-1.59	12.7	-3.96	-4.98	6.49	2.56	6.02
COCCN1CCC2(CCCN(c3ncccn3)C2)C1 (stereo not given)	-2.69	2.67	-4.34	10.4	2.96	-2.17	8.16	4.32	-7.02	-6.31	-1.06	-3.85	-4.53
O=C(C1CCOC1)N1C[C@H]2CN(Cc3ccccn3)C[C@H]2C1 (stereo not given in full)	-0.372	13.5	-0.474	2.96	-5.9	0.293	6.05	16.2	-9.37	-2.63	6.49	15.4	-0.817
